Screens (PubChem)
The full list was thinned out, with hits kept by preference.
HSV replic up – HSV replication enhancement. AID 1956. maximum fold increase. HSV replication augmentation in cells, fold increase. actives 0.005% (n = 220,000); in the data active = maximum fold increase above about 1.5; inconclusive = no clear call, values can overlap the other calls; tested in PC3 cells
Insulin prom up – MIN6 insulin promoter up-regulation | MIN6 insulin promoter-GFP reporter, high-content imaging; stronger effect = higher value | z-score at 5 µM | actives 0.3% (n = 190,000) | AID 1625;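 active = z-score above 3 at 5 µM with at least 500 cells counted in the well; inconclusive = wells under 500 cells, flagged as cytotoxic or low count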
ROMK mod – modulates human ROMK potassium channel activity | actives 2% (n = 130,000) | Tet-inducible ROMK, thallium flux fluorescence; actives lie on both sides | B-score at 10 µM;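 active = signal ratio slope over the read window, or its plate-corrected B-score, at least 3 SD from the plate mean, either direction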;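 also: B-score of the F/F0 ratio slope over 7 to 12 s after thallium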
Target sequence (P48048 whole entry, looked up): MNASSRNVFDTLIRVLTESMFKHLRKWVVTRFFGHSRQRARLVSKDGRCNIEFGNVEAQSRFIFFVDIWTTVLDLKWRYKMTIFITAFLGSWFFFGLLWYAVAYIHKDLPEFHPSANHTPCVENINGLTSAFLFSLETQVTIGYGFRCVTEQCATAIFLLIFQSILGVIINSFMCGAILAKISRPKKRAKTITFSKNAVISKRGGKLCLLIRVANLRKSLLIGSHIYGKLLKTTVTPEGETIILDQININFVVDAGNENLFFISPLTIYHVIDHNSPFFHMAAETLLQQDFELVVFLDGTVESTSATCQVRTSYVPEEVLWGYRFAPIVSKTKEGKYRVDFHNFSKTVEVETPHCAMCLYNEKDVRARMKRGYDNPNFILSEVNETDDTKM
INS promoter inh – TRM-6 insulin promoter activity inhibition. TRM-6 cells (human fetal islet line), insulin promoter-eGFP reporter, imaging; reporter expression induced with tamoxifen. inhibition, % at 2 µM. actives 0.9% (n = 130,000);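 active = inhibition above the mean plus 3 SD, with well images judged a real hit on visual review, cut at about 60% in these data, passing the limit was not always enough; inconclusive = inhibition over the cutoff but images rejected on review; inactive = inhibition not above the cutoff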
Tb hexokinase – T. brucei hexokinase 1 inhibition; recombinant TbHK1, G6PDH-coupled NADH A340; inhibition, % at 10 µM; actives 0.11% (n = 220,000); AID 1430;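 active = inhibition of 50% or more in the single-dose primary screen; inactive = inhibition below 50%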
G6PDH ctr – inhibits Leuconostoc G6PDH, counter-screen for TbHK1 inhibitors; shares compounds with Tb hexokinase; purified G6PDH, NADH absorbance, 1 h; inhibition, % at 10 µM; actives 7% (n = 210);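 active = at least 50% inhibition in the glucose-6-phosphate dehydrogenase coupled counterscreen; inconclusive = no clear call, values can overlap the other calls; inactive = inhibition below 50%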
TbHK1 rescreen – confirmation of Trypanosoma brucei hexokinase 1 inhibitors; recombinant TbHK1, G6PDH-coupled NADH A340 absorbance; AID 2560; inhibition, % at 10 µM; shares compounds with Tb hexokinase; actives 10% (n = 210);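 active = inhibition of at least 50% in both of the two screening runs; inconclusive = at least 50% in one run, below 50% in the other; inactive = inhibition below 50% in both runs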
Hits are given with their value; – = inactive; ? = inconclusive; · = not tested or not shown.

SMILES	HSV replic up	Insulin prom up	ROMK mod	INS promoter inh	Tb hexokinase	G6PDH ctr	TbHK1 rescreen
CC1(C)OC(=O)C(=CNc2ncccn2)C(=O)O1	–	–	·	–	52	–	–
COc1cc(-c2noc(CCC(=O)Nc3cccnc3)n2)cc(OC)c1OC	–	–	·	–	54.3	–	–
O=C(CS(=O)(=O)c1c[nH]c2ccccc12)N1CCCCCC1	–	–	–	–	–	·	·
COc1ccc(N2CCN(Cc3nc4ccsc4c(=O)[nH]3)CC2)cc1	–	–	–	–	–	·	·
O=C(O)CC(C(=O)Nc1ccc(F)cc1)C1CCCO1 (stereo not given)	–	–	·	·	–	·	·
CC12CCC(C(=O)NC(c3ccccc3)c3ccccc3)(OC1=O)C2(C)C (stereo not given)	–	–	–	–	61	–	–
CN(C)c1ccc(C(=S)N2CCOCC2)cc1	–	–	·	–	69	–	–
C1CN(c2nc3nonc3nc2N2CCOCC2)CCO1	–	–	·	·	·	·	·
Cc1ccc(S(=O)(=O)CCC(=O)OC(C)C(=O)c2c(C)[nH]c3ccccc23)cc1 (stereo not given)	–	–	–	–	–	·	·
CC1(C)OC(=O)C(=CNc2ccccn2)C(=O)O1	–	·	·	·	–	·	·
CN1CCN(c2ccccc2NC(=O)c2cccc([N+](=O)[O-])c2)CC1	–	–	–	·	–	·	·
CC(C)S(=O)(=O)c1csc(C(=O)Nc2ccc(F)cc2)c1N	–	–	–	·	–	·	·
COc1ccc(/C=N/NC(=O)c2ccccc2F)cc1CN1CCN(c2ccc(F)cc2)CC1	–	–	–	–	–	·	·
Cc1ccc(-c2nnc3c4ccccc4c(C)nn23)cc1NC(=O)CN1CCOCC1	–	–	·	–	51	–	–
CN1C(=O)C(Cl)(Cl)C(=O)c2ccccc21	–	–	–	–	75.0	–	–
O=C(COc1ccc(Br)cc1)NNC(=S)NC(=O)c1ccccc1[N+](=O)[O-]	–	–	–	–	60.9	–	–
O=C1NC(=Nc2ccc(F)cc2)CS1	–	–	–	–	–	·	·
O=[N+]([O-])c1cc(/C=N\Nc2nccs2)ccc1O	·	–	–	·	50.2	–	56.2
NS(=O)(=O)c1ccc(N/N=C/c2ccc(O)c(O)c2O)c([N+](=O)[O-])c1	–	–	·	·	67	–	–
O=c1[nH][nH]c2cc(=O)n(-c3ccc(Cl)cc3)nc12	–	–	–	–	–	·	·
CCOC(=O)/C(=N\Nc1ccc(Br)cc1)N1CC(C)OC(C)C1 (stereo not given)	–	–	·	·	–	·	·
CC1CCC(C(C)C)C(OC(=O)C[n+]2cccc(C(N)=O)c2)C1 (stereo not given)	–	–	·	–	–	·	·
O=S1(=O)N=C(N2CCOCC2)c2ccccc21	–	–	·	–	57	–	–
Cc1cccc(C(=O)Nc2ccc(N3CCN(S(C)(=O)=O)CC3)cc2)c1	–	–	–	·	–	·	·
O=C1C(=O)N(O)C2CCCCC2N1O (stereo not given)	–	·	·	·	–	·	·
SMILES	HSV replic up	Insulin prom up	ROMK mod	INS promoter inh	Tb hexokinase	G6PDH ctr	TbHK1 rescreen
O=C(O)CSc1cc(NS(=O)(=O)c2cccc([N+](=O)[O-])c2)c2ccccc2c1O	–	–	·	·	63	74	62
CC(C)(C)OC(=O)NCC(=O)NCC(=O)OCc1ccccc1	–	–	–	–	53.5	–	–
C=CCn1c(SCC(=O)Nc2cccc3ccccc23)nnc1-c1cnccn1	–	–	·	–	–	·	·
O=C(OCCN1C(=O)c2ccccc2C1=O)c1cnccn1	–	–	·	–	51	–	–
CNc1nc(-c2ccccc2)[n+](-c2ccc(C)cc2)s1	–	–	·	·	61.1	–	84.9
O=C1c2ccccc2C(=O)N1Cc1cc(-c2ccc(Cl)cc2)no1	–	·	·	·	–	·	·
COc1cc(C)c(NC(=O)C(=S)NCCc2ccccc2)cc1C	–	–	–	·	–	·	·
COc1ccc(NC2=NC3(CCCCC3)N=C(N)N2)cc1	–	–	·	–	62.0	–	–
Cn1nc(-c2ccccn2)nc2c(=O)n(C)c(=O)nc1-2	–	?	·	·	70.1	?	–
CSc1nsc(SC)c1C(=O)N1CCN(S(=O)(=O)c2ccc(C)cc2)C1C (stereo not given)	–	–	·	–	–	·	·
CC(=O)C1=C(C)N2CCN=C2S1	–	–	–	·	–	·	·
Cc1nc2ccccc2c(=O)n1NC(=O)C1CC1C (stereo not given)	–	·	–	·	–	·	·
Cc1cccc(NC(=S)NNC(=O)c2cc3c(s2)CCC(C)C3)c1C (stereo not given)	–	–	–	–	70.6	–	–
O=C(Nc1ccc(N2CCN(c3ccc(C(F)(F)F)cn3)CC2)nc1)c1cccs1	–	–	·	·	–	·	·
CCOC(=O)N1CCN(C(=O)C2CCN(S(=O)(=O)N3CCCC3)CC2)CC1	–	·	–	–	58.0	–	–
CCN(CC)S(=O)(=O)c1ccc(C(=O)Nc2ncn(Cc3ccccc3)n2)cc1	–	–	·	–	63.7	–	–
CCCCn1c(=O)c(CC(C)=O)nc2ccccc21	–	–	–	–	–	·	·
Cc1nn(Cc2ccc(C(=O)NC(C)(C)C)o2)c(C)c1Br	–	?	·	–	50.5	–	–
COc1ccc(CNC(=O)C2CCN(C(=O)[C@@H](CC(C)C)NC(=O)OC(C)(C)C)CC2)cc1	–	–	·	–	55.8	–	–
COc1ccccc1-c1nnn(CC#N)n1	–	–	·	–	52	–	–
S=C(NNc1ccnc2cc(Cl)ccc12)Nc1ccc(Cl)cc1Cl	–	–	·	·	61	109	60
O=C(C1CCN(Cc2ccc(F)cc2)CC1)N(CCO)Cc1ccccc1	–	·	·	–	–	·	·
Cc1ccc(-c2ccnc3nc(-n4cccc4)nn23)o1	–	–	–	·	–	·	·
COC(=O)c1c(C)[nH]c(C(=O)CSc2ccc(Cl)cc2)c1C	–	–	–	–	50.4	–	–
CCNC(=S)N(CCc1cccc(C)c1)Cc1cc2cc(OC)c(OC)cc2[nH]c1=O	·	·	–	–	–	·	·
Cc1c(NC(=O)CC(=O)Nc2c(C)n(C)n(-c3ccccc3)c2=O)c(=O)n(-c2ccccc2)n1C	–	–	·	–	74	–	–
Cc1ccc(NC(=O)C2=C(O)c3ccccc3N(C)S2(=O)=O)cc1	–	–	·	·	–	·	·
O=C(O)CCCCC1CCSS1 (stereo not given)	–	–	–	–	86	–	96
COc1ccc(N2CCN(C(=O)Cc3ccc(Br)cc3)CC2)cc1	–	–	·	·	–	·	·
COc1ccc(CCNC(=O)c2nnn(CC(=O)Nc3ccccc3C)c2N)cc1OC	–	·	·	–	55	–	–
